Shown are actives, neighbours in structure and some others; about 3.1% of the full set was active somewhere.
mTORC1 inh: Acumen qHTS Assay for Inhibitors of the mTORC1 Signaling Pathway in MEF (Tsc2-/-, p53-/-) Cells: Sytravon; Potency, µM (series often up to 38.3 µM), without a hit: at the highest dose activity change, negative = inhibition, most hits filed as inhibitors; AID 493208, 2011; Tsc2-/- p53-/- MEF, phospho-rpS6 immunofluorescence/PI, 24 h; 44,000 compounds, 0.78% hits;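 further: potency means the concentration at half of the fitted maximal effect; plate controls were DMSO for no effect and rapamycin for full effect; nearly all actives have a fitted effect of over 50% in size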
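Readout is phospho-S6 Alexa 488 signal normalized to PI per well, reported as % active cells with thresholds set from rapamycin (7.5 nM) and DMSO controls. Cells: Tsc2-/-, p53-/- MEFs, 24 hrs compound at 37 C; PI cell number serves as viability.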
p53null 39C tox: qHTS Screen for Compounds that Selectively Target Cancer Cells with p53 Mutations: Cytotoxicity of p53 Null Cells at the Nonpermissive Temperature; H1299 p53-null (neo) cells, 39C, ATPlite viability, 24 h; Potency, µM (top dose mostly 46.1 µM), without a hit: at the top dose activity, negative = cell killing, usual class: cytotoxic; 55,000 compounds, 0.97% hits;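 further: potency means the concentration at half of the fitted maximal effect; 0% = DMSO only and -100% = full killing by 100 µM tamoxifen; nearly all actives have a fitted effect of over 50% in size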
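Concentration-response (up to 46 uM) was run for 24 h at the nonpermissive 39C on H1299-p53A138V or H1299-neo cells. ATP content was measured with ATPlite luminescence. AC50 values were Hill-modeled after normalizing between DMSO and 100 uM tamoxifen killing.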
PMP22 txn prim: Cell-based coincidence reporter assay to measure PMP22 gene transcription in S16 Pmp22-F2sN cells - Primary screen; Potency, µM (highest dose often 57.5 µM), for the others: at the top dose activity change, negative = inhibition, hits mostly inhibitors; 43,000 compounds, 2% hits; AID 1508649, 2021; S16 Pmp22-F2sN Schwann cells, FLuc/NLuc coincidence luminescence, 24 h; active means clear falling dose curves in both reporters; inconclusive means both reporters move, but less clearly or upward; inactive means either reporter flat; the % is the NLuc reporter signal; further: potency means the concentration at half of the fitted maximal effect; on the % scale 0 is the no-effect control and ±100 the full control effect
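Transcriptional readout in edited S16(c9) cells: two luciferases reported from the Pmp22 locus, measured in turn after 24 h compound incubation.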
S16 F2sN tox: Cell viability qHTS assay in S16 Pmp22-F2sN cells; S16 Pmp22-F2sN Schwann cells viability, CellTiter-Glo, 24 h; Potency, µM (titrated, usually from 57.5 µM), without a hit: at the highest dose activity change, negative = cytotoxicity, hits mostly cytotoxic; 43,000 compounds, 0.48% hits; AID 1508642, 2021; further: potency means the concentration at half of the fitted maximal effect; on the % scale 0 is the no-effect control and ±100 the full control effect; nearly all actives have a fitted effect of over 65% in size
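Viability was measured by CellTiter-Glo luminescence (15 min, room temperature). This followed 24 h at 37 °C of compound exposure (23 nL pin transfer) in S16 Pmp22-F2sN Schwann cells, 500-1,000 per well.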
OvCa metastasis: Primary qHTS assay for Inhibitors of ovarian cancer metastasis using an organotypic tumor microenvironment (TME) model; Potency, µM (highest dose often 45.8 µM), for inactives: at the top dose activity change, negative = inhibition, usual class: inhibitors; SKOV3ip1-GFP adhesion/invasion on 3D omental model, fluorescence; 46,000 compounds, 0.1% hits;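 further: potency means the concentration at half of the fitted maximal effect; plate controls were DMSO wells for no effect and tomatine positive control wells for full effect; nearly all actives have a fitted effect of over 65% in size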
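Adhesion/invasion was scored as fixed GFP-labeled SKOV3ip1 cell counts (488/509 nm), normalized to DMSO and tomatine controls. Cancer cells in serum-free medium, with four compound doses (0.36-46 umol/L), sat 2 hr at RT then 16 hr at 37 C on a 48 hr fibroblast/mesothelial/ECM culture.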
p53null 32C kill: qHTS Screen for Compounds that Selectively Target Cancer Cells with p53 Mutations: Cytotoxicity of p53 Null Cells at the Permissive Temperature; AID 903, 2007; Potency, µM (series often up to 46.1 µM), inactives show at the highest dose activity change, negative = cytotoxicity, hits mostly cytotoxic; H1299-neo p53 null cells, ATP luminescence, 24 h, 32C; 55,000 compounds, 0.62% hits;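 further: potency means the concentration at half of the fitted maximal effect; 0% = DMSO only and -100% = full killing by 100 µM tamoxifen; nearly all actives have a fitted effect of over 55% in size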
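We seeded p53-null H1299-neo cells, incubated them overnight at 37C, and added compounds across a range up to 46 uM. After 24 hours at 32C, ATP reagent was applied for 20 min at room temperature and luminescence recorded.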
NLuc saturating: Biochemical NLuc saturation counterscreen for small molecule modulators of PMP22 gene expression - Nano-Glo assay. AID 1508638, 2021. 690 compounds, 4% hits. Secreted NLuc enzyme (filtered S16 cell medium), Nano-Glo luminescence. Potency, µM (top dose mostly 57.5 µM), for the others: at the highest dose activity change, negative = inhibition, most hits filed as inhibitors. shares compounds with PMP22 txn prim; further: potency means the concentration at half of the fitted maximal effect; on the % scale 0 is the no-effect control and ±100 the full control effect
NLuc Km ctr: Biochemical coelenterazine-based NLuc counterscreen for small molecule modulators of PMP22 gene expression - Km assay | shares compounds with PMP22 txn prim | secreted NLuc enzyme, coelenterazine luminescence, Km conditions | Potency, µM (top dose mostly 57.5 µM), inactives show at the top dose activity change, negative = inhibition, usual class: inhibitors | 690 compounds, 5% hits; further: potency means the concentration at half of the fitted maximal effect; on the % scale 0 is the no-effect control and ±100 the full control effect
FLuc ctr PMP22: Biochemical FLuc counterscreen for small molecule modulators of PMP22 gene expression. shares compounds with PMP22 txn prim. purified P. pyralis FLuc, luminescence, 10 min. Potency, µM (top dose mostly 57.5 µM), inactives show at the top dose activity, negative = inhibition, actives largely listed as inhibitors. 690 tested, under 10 active. AID 1508640, 2021; further: % of control where 0% means no effect
Target sequence (P08659 whole entry, looked up): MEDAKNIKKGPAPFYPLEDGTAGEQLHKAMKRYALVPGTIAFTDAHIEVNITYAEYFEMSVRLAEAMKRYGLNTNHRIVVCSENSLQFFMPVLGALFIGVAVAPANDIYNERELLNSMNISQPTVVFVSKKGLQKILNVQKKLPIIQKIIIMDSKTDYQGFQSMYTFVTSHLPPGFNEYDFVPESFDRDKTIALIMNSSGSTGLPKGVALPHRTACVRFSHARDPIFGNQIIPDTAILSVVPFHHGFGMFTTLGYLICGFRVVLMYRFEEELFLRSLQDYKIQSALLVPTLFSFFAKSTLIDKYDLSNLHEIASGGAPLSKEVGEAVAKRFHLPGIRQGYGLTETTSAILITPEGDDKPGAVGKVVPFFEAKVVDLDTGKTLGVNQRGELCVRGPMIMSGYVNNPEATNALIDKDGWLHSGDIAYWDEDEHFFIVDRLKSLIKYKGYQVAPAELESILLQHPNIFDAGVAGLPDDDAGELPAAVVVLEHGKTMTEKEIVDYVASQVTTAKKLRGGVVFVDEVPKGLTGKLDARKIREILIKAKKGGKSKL
S16 F2sN tox cnf: Cell viability qHTS assay in S16 Pmp22-F2sN cells - Confirmatory screen. shares compounds with PMP22 txn prim. S16 Schwann cells viability, CellTiter-Glo ATP luminescence, 24 h. Potency, µM (doses to about 57.5 µM), without a hit: at the top dose activity change, negative = viability loss, most hits filed as cytotoxic. 690 compounds, 7% hits; further: potency means the concentration at half of the fitted maximal effect; on the % scale 0 is the no-effect control and ±100 the full control effect
PMP22 txn cnf: Cell-based coincidence reporter assay to measure PMP22 gene transcription in S16 Pmp22-F2sN cells - Confirmatory screen; 690 compounds, 22% hits; AID 1508646, 2021; Potency, µM (series often up to 57.5 µM), without a hit: at the top dose activity change, negative = inhibition, most hits filed as inhibitors; shares compounds with PMP22 txn prim; S16 Schwann cells Pmp22-F2sN, dual luciferase, 24 h; active means clear falling dose curves in both reporters; inconclusive means both reporters move, but less clearly or upward; inactive means either reporter flat; the % is the FLuc reporter signal; further: potency means the concentration at half of the fitted maximal effect
PMP22 prot conf: Cell-based HiBiT reporter assay to measure PMP22 protein expression in S16 Pmp22-HiBiT cells - Confirmatory screen. shares compounds with PMP22 txn prim. S16 Schwann cells Pmp22-HiBiT, luminescence, 48 h. Potency, µM (highest dose often 27.9 µM), inactives show at the top dose activity change, negative = inhibition, most hits filed as inhibitors. 95 tested, under 10 active. AID 1508647, 2021
Target sequence (P25094 whole entry, looked up): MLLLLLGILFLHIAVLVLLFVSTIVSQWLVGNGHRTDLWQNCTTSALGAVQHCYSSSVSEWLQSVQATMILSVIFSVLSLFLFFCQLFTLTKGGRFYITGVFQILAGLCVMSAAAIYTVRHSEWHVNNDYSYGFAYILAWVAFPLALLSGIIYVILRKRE
* = called active by the depositor; i = inactive; ? = inconclusive; . = no result given. Unless noted, the call rests on the fitted dose curve; in most records, active means well fitted curve in the direction sought with a large enough effect; inconclusive means small, poorly fitted or top-dose-only effect, or another doubt; inactive means no such curve, though single readings can be large; an effect the other way counts as inactive or inconclusive.

SMILES	mTORC1 inh	p53null 39C tox	PMP22 txn prim	S16 F2sN tox	OvCa metastasis	p53null 32C kill	NLuc saturating	NLuc Km ctr	FLuc ctr PMP22	S16 F2sN tox cnf	PMP22 txn cnf	others
CCC(=O)N1CCc2cc(S(=O)(=O)CCC(=O)N3CCN(c4ccc(Cl)cc4)CC3)ccc21	-2%	-3%	17µM*	-1%	2%	17%	?	-4%	-3%	12%	?
COc1ccc(C2Oc3nc(SC)nnc3-c3ccccc3N2C(C)=O)cc1 (stereo unspecified)	9%	?	?	1%	i	7%	.	.	.	.	.
CCC(C)NC(=O)CSc1c2c(nc3cc(Cl)ccc13)CCCC2 (stereo unspecified)	-3%	-30%	12µM*	4%	3%	2%	?	?	5%	7%	?
COc1ccc(C(=O)/C=C/c2cn(CC(O)CN3CCCCCC3)c3ccccc23)cc1OC (stereo unspecified)	-15%	?	?	-20%	-15%	1%	.	.	.	.	.
COC(=O)CN(c1ccccc1)S(=O)(=O)c1ccc(F)cc1	.	6%	.	.	.	1%	.	.	.	.	.
CCc1nn(CC(=O)N(CC)Cc2ccccc2)c(=O)c2cc3occc3n12	0%	8%	?	6%	i	-7%	-20%	?	3%	5%	-3%
CCC1=Nc2cc(C(=O)NCCN(CC)CC)ccc2Sc2ccccc21	?	4%	17µM*	-12%	2%	21%	-19%	0%	-6%	-28%	?
COc1ccc(NCc2cc3cc4c(cc3n(CC(=O)Nc3ccc(F)cc3F)c2=O)OCO4)cc1	-5%	2%	18µM*	-25%	i	0%	?	-3%	4%	5%	-8%
COc1cc2c(cc1-c1c(C)noc1C)ncc1[nH]c(=O)n([C@H](C)c3ccccn3)c12	.	.	.	.	54%	.	.	.	.	.	.
Cc1ccc(S(=O)(=O)Nc2cc3c(cc2N2CCOCC2)n(C)c(=O)n3C)c(C)c1	2%	-16%	15µM*	?	10%	1%	-4%	-3%	5%	-9%	-45%
COc1ccc(-c2noc(CSc3nnc(C)n3-c3ccc(F)cc3)n2)cc1	-5%	-6%	?	-10%	i	-10%	?	?	?	-9%	-27%
Cc1cccc(NC(=O)c2cnn(-c3ccccc3)c2-n2cccc2)c1C	1%	-17%	13µM*	-19%	-3%	22%	19µM*	15µM*	0%	-21%	-24%
CCCCn1c(=N)n(CCOc2ccccc2OC)c2ccccc21	12µM*	?	20µM*	?	?	-9%	-10%	1%	-10%	?	?
COc1cccc(N2CCN(C(=O)C3CCN(S(=O)(=O)c4ccc5c(c4)oc(=O)n5C)CC3)CC2)c1	-1%	11%	-21%	10%	-5%	-8%	.	.	.	.	.
O=C(NCCCN1CCN(c2ccccc2)CC1)c1ccc2nc(Cc3ccccc3)oc2c1	0%	-19%	?	?	-4%	-8%	.	.	.	.	.
Cc1cc(C)c(NC(=O)Cn2c(=O)n(Cc3ccc(C(=O)NCc4ccc5c(c4)OCO5)cc3)c(=O)c3ccccc32)c(C)c1	5.2µM*	?	11µM*	?	-7%	-12%	-6%	4%	2%	27µM*	8.9µM*
Cc1csc(-c2nnc(Nc3ccc(Oc4ncccc4-c4ccnc(N)n4)cc3)c3ccccc23)c1	.	.	.	.	26%	.	.	.	.	.	.
CC(CNC(=O)CCCn1c(=O)c2cccn2c2ccc(F)cc21)c1ccccc1 (stereo unspecified)	5%	5%	19µM*	-14%	0%	9%	?	-7%	5%	-1%	?
O=C1NC(=O)[C@@H](c2cn3c4c(cccc24)CCC3)[C@H]1c1c[nH]c2ccccc12	.	.	.	.	-20%	.	.	.	.	.	.
